Entries with a potency or affinity are not part of this list.
target: Protein S100-A4 (Homo sapiens) (UniProt P26447); assay: human S100A4 peptide interaction inhibition curves – biochemical, fluorescence polarization, cherry-picked hits, dose response (AID 687001); conditions: FP, S100A4/TAMRA-myosin IIA peptide binding; series mostly up to 11 µM; activity change, negative = inhibition: at the top concentration;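 also: 0% = DMSO neutral control wells and -100% = TFP positive control wells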
Sequence (P26447 whole entry, looked up): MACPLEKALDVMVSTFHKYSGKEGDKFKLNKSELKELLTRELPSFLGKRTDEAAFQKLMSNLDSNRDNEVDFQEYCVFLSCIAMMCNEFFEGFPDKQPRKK

Activity change, negative = inhibition, inactive:
CCCNC(=O)N1C[C@H](O)COC[C@@H]2O[C@@H](CC(=O)NCCCN3CCOCC3)CC[C@H]21 -0.017%
Cc1ccc(S(=O)(=O)Nc2ccc3c(c2)C(=O)N([C@H](C)CO)C[C@@H](C)[C@@H](CN(C)C(=O)NC(C)C)OCCCC[C@@H](C)O3)cc1 4.8%
O=C(NNC(=O)c1ccccc1F)c1cccc(-n2cccc2)c1 5.6%
Oc1cccc(-c2sc3ccccc3c2-c2ccc(OCCN3CCCCC3)cc2)c1 0.214%
COc1ccc(NC(=O)N(C)C[C@H]2OCCCC[C@@H](C)Oc3ccc(NC(=O)NC4CCCCC4)cc3C(=O)N([C@H](C)CO)C[C@@H]2C)cc1 9.67% [at 10 µM]
CC[C@]12c3[nH]c4ccc(Cl)cc4c3CCN1C(=O)[C@@H](CC(=O)NCCCn1ccnc1)C[C@@H]2C(=O)N1CCN(C(=O)c2ccco2)CC1 1.58%
COc1ccc(CN(C)C[C@H]2Oc3c(NC(=O)Nc4ccccc4)cccc3C(=O)N([C@@H](C)CO)C[C@@H]2C)cc1 -1.55%
COCC(=O)N1CC2(CCN(Cc3ccccc3Cl)CC2)c2c([nH]c3cc(OC)ccc23)[C@H]1CO 7.56%
Cc1cc(=O)oc2c3c(cc(OCC(=O)NCC(=O)N[C@H](C(=O)O)C(C)C)c12)OC(C)(C)CC3 -1.84%
CCCNC(=O)c1ccc2c(c1)nc(C)n2-c1cccc(C)c1 7.13%
CC(NC(=O)c1ccc(N2CCCC2)c([N+](=O)[O-])c1)c1ccc(S(N)(=O)=O)cc1 (centres undefined) -3.17%
CCOc1ccc(OCCC(=O)N(CC(=O)Nc2ccccc2C(F)(F)F)Cc2ccco2)cc1 2.4%
COc1ccc(CNC(=O)c2cc(S(=O)(=O)N3CCCCC3)ccc2Cl)cc1OC -1.49%
COc1cccc(-c2ccc3n(c2=O)C[C@H]2[C@H](CO)[C@@H](C(=O)N4CCOCC4)N[C@@H]32)c1 4.2%
CC1(C(=O)Nc2ccc3c(c2)OCO3)CCN1C(=O)Cc1cccc2ccccc12 (centres undefined) -2.86%
CC=Cc1ccc2n(c1=O)C[C@@H]1[C@@H](CO)[C@H](C(=O)NCc3ccc4c(c3)OCO4)[C@H]2N1C(C)=O (mixture of isomers) -3.41%
COc1ccc(/C=C(\C#N)C(=O)c2cccn2C)cc1 -18%
COCCOC(=O)c1nccnc1C(=O)Nc1ccc(S(=O)(=O)N2CCOCC2)cc1 -5.51%
C[C@@H]1CCCCO[C@@H](CN(C)CC2CCCCC2)[C@@H](C)CN([C@H](C)CO)C(=O)c2cc(NS(=O)(=O)c3cn(C)cn3)ccc2O1 2.69% [at 10 µM]
C#CCOCCOCCOCCNc1nc(N2CCN(C(=O)[C@H]([C@@H](C)CC)n3cc(CCCCN)nn3)CC2)nc(N2CCN(C(=O)[C@H](C)n3cc(CCC(=O)O)nn3)CC2)n1 -4.18%
CCCN1[C@H](C(=O)N2CCCCC2)[C@@H](CO)[C@@H]2Cn3c(ccc(-c4ccccc4F)c3=O)[C@@H]21 0.141%
O=C(C1CCCC1)N1C[C@@H]2[C@H](c3ccccc31)[C@@H](CO)N2C(=O)c1ccccc1F -2.14%
CCCC(=O)Nc1ccc2c(c1)OC[C@H](C)N(CCC(F)(F)F)C[C@H](C)[C@@H](OC)CN(C)C2=O 2.5%
C[C@H](CO)N1C[C@H](C)[C@H](CN(C)Cc2ccccc2)Oc2ccc(NS(=O)(=O)c3ccccc3)cc2CC1=O 3.85%
CCCCn1cnc2c(SCc3ccc(Cl)cc3)nc(N)nc21 -4.13%
Cc1ccc(C(=O)NC2CC(=O)N(c3ccc4c(c3)OCCO4)C2)cc1[N+](=O)[O-] (centres undefined) -1.36%
C[C@@H]1CN([C@H](C)CO)C(=O)c2cccc(NC(=O)C3CCCCC3)c2O[C@@H]1CN(C)Cc1ccc(Oc2ccccc2)cc1 2.6%
C[C@@H]1CN([C@H](C)CO)S(=O)(=O)c2ccc(C3=CCCCC3)cc2O[C@@H]1CN(C)Cc1cncnc1 4.8%
Cc1ccc(CN2C(=O)CSc3ccc(C(=O)NC4CC4)cc32)cc1 -4.95%
CC1Sc2ccc(S(=O)(=O)N3CCC(C(=O)NCCc4ccccc4)CC3)cc2NC1=O (centres undefined) 4.52%
CCCCNS(=O)(=O)c1ccc2nc(-c3cccnc3)cc(C(=O)NC(C)CC)c2c1 (centres undefined) 6.52%
COc1ccccc1CN1[C@H](CO)[C@H]2c3ccccc3N(C(=O)c3cccnc3)C[C@H]21 0.714%
C[C@H]1CN([C@@H](C)CO)C(=O)c2cc(NC(=O)NC3CCCCC3)ccc2O[C@@H]1CN(C)C(=O)Nc1ccccc1 0.497%
COc1ccc(C(=O)N(C)C2(C)CCS(=O)(=O)C2)cc1OC (centres undefined) 10.1%
COCCCNC(=O)c1ccc2sc([C@@H]3O[C@H](CO)[C@H](O)[C@H](O)[C@H]3O)nc2c1 -2.29%
O=C(O)COCC(=O)Nc1ccc(-n2nc(C(F)(F)F)cc2-c2cccs2)cc1 4.81%
CC(OC(=O)C1CC(=O)N(Cc2ccco2)C1)C(=O)Nc1ccc(F)cc1Cl (centres undefined) -1.03%
C[C@H](CO)N1C[C@H](C)[C@H](CN(C)Cc2ccncc2)Oc2c(NC(=O)C3CC3)cccc2C1=O 1.1%
Cc1cccc(-n2nc3c(c2NC(=O)c2cc4ccccc4o2)CS(=O)(=O)C3)c1 -2.96%

From PubChem BioAssay AID687001 (Broad Institute, 2013)
